Assay outcomes: PubChem, National Center for Advancing Translational Sciences (NCATS)
NS1 inh: qHTS Assay for Inhibitors of Influenza NS1 Protein Function. 0.4% of 270,000 active. Potency, µM (series often up to 46.1 µM), inactives show top-dose activity, positive = more growth; calls by dose curve; further: actives are rising curves; nearly all actives have a fitted effect of over 50% in size
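A cell-based growth assay was used: compounds that relieve NS1-induced slow growth of budding yeast raise OD600. Assay medium was yeast nitrogen base with ammonium sulphate and -URA supplement, pH 6.0, with 2% galactose.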
RE007 growth inh: qHTS Assay for Inhibitors of the HIV-1 protein Vpr; S. pombe RE007 Vpr strain, BacTiter-Glo ATP luminescence, 24 h; Potency, µM (titrated, usually from 92.2 µM), for the others: top-dose activity change, negative = less growth, usual class: inhibitors; 0.21% of 360,000 active; active means well fitted falling curve with a large enough effect; inconclusive means small, poorly fitted or top-dose-only effect; inactive means no such curve, though single readings can be large or run the other way; further: on the % scale 0 is the no-effect control and ±100 the full control effect; nearly all actives have a fitted effect of over 50% in size
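Fission yeast strain RE007, carrying one chromosomally integrated HIV-1 vpr copy, was seeded at OD 0.01 in PMG+AL medium with 23 nL pinned compound. After 24 h at 30 °C and 99% humidity, viability was read by BacTiter-Glo luminescence.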
AMA1-RON2 inh: qHTS for Inhibitors of AMA1-RON; Towards Development of Antimalarial Drug Lead: Primary Screen; Plasmodium falciparum AMA1 (3D7) - RON2 peptide interaction; AlphaScreen AMA1-biotinylated RON2 peptide binding; Potency, µM (series often up to 58.2 µM), inactives show top-dose activity change, negative = inhibition, hits mostly inhibitors; 0.2% of 360,000 active; AID 720542, 2013;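 further: 0% = vehicle wells and -100% = peptide control; nearly all actives have a fitted effect of over 45% in size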
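AMA1 (3D7) with his tag at 25 nM final met compounds first, then biotinylated RON2 peptide at 25 nM; detection used donor plus acceptor beads, 10 µg/mL apiece, read by AlphaScreen after 30 min at room temperature.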
TbPYK inhibitor: qHTS of Trypanosoma Brucei Inhibitors | 0.12% of 410,000 active | AID 624173, 2012 | Potency, µM (series often up to 76.8 µM), inactives show at the highest dose activity, negative = inhibition, most hits filed as inhibitors | TbPYK enzyme, Kinase-Glo Plus ATP luminescence, 45 min; further: on the % scale 0 is the no-effect control and ±100 the full control effect; nearly all actives have a fitted effect of over 50% in size
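Assay buffer: 50 mM TEA pH 7.2, 100 mM KCl, 10 mM MgCl2, 0.05% BSA, 0.01% Tween-20. Pyruvate kinase from T. brucei plus substrate met compound, then ADP (130 uM final). Luminescence was read post 45 min RT.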
LmPK inhibitor: qHTS Assay for Inhibitors of Leishmania Mexicana Pyruvate Kinase (LmPK) | 0.37% of 290,000 active | purified LmPK, Kinase-Glo ATP luminescence, 1 h | Potency, µM (doses to about 57.5 µM), inactives show top-dose activity change, negative = inhibition, usual class: inhibitors | AID 1721, 2009 | Q27686; further: on the % scale 0 is the no-effect control and ±100 the full control effect
Target sequence (Q27686 whole entry, looked up): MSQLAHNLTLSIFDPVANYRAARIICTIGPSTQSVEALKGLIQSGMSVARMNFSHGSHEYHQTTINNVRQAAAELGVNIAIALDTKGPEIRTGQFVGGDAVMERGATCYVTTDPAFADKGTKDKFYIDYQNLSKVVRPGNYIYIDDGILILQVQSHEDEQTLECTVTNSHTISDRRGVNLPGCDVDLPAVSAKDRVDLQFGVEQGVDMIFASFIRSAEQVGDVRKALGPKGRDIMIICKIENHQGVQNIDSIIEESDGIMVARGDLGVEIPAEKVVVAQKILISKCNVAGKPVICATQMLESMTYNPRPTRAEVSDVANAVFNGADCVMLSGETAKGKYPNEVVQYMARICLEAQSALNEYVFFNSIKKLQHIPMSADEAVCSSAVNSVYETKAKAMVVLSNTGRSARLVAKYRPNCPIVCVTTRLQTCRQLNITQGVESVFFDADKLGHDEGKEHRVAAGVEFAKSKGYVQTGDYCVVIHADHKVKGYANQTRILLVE
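qHTS format; LmPK 0.1 nM; substrates PEP 0.5 mM and ADP 0.1 mM. One-hour room-temperature incubation, then coupled luciferase luminescence; 0.5 nM enzyme wells mark activation.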
An asterisk follows results filed as active; ? = inconclusive; · = not tested or not shown; [ ] = remark or other dose. This is a sample that favours compounds with a hit; in the whole collection about 0.92% have one here. Unless noted, the call rests on the fitted dose curve; in most records, active means well fitted curve in the direction sought with a large enough effect; inconclusive means small, poorly fitted or top-dose-only effect, or another doubt; inactive means no such curve, though single readings can be large; an effect the other way counts as inactive or inconclusive. Potency means the concentration at half of the fitted maximal effect.

SMILES | NS1 inh | RE007 growth inh | AMA1-RON2 inh | TbPYK inhibitor | LmPK inhibitor
COC1=CC(=O)c2ccccc2C1=O | · | 22µM* | 6% | -6% | ·
CCOC(=O)c1ccc(Nc2c(-c3ccc(N(C)C)cc3)nc3nc[nH]n23)cc1 | · | · | · | -4% | ·
Cc1ccc(-n2nnc(-c3nccn3C)n2)cc1 | -4% | ? | -1% | ? | 14µM*
Cc1cccc(C(=O)n2c(=S)nc3ccccn32)c1 | -91% | ? | -2% | -20% | 13µM*
COc1ccccc1OC1=NS(=O)(=O)c2ccccc21 | -83% | 17% | -16% | 0% | 13µM*
Cc1cc(/C(N)=N/OC(=O)c2ccc(Cl)cc2)no1 | -4% | -24% | -4% | -3% | 16µM*
O=C(Cn1c(=O)n(Cc2nc(-c3ccccc3)no2)c(=O)c2ccccc21)Nc1cccc(C(F)(F)F)c1 | · | · | · | -6% | ·
CC(C)c1cnc2c(c1SCc1ccc([N+](=O)[O-])cc1)c(=O)n(C)c(=O)n2C | · | · | · | 10µM* | ·
COc1ccc2c(Sc3ccccc3)c(C(=O)N3CCC(C)CC3)[nH]c2c1 | · | · | · | 0% | ·
Cn1c(N)c(C(C[N+](=O)[O-])c2ccccc2Cl)c(=O)n(C)c1=O (stereo unspecified) | · | 40µM* | 5% | 2% | ·
COc1cc(/C=N/N(C)c2ccccc2)cc(Cl)c1O | -151% | 28µM* | -7% | 4% | -2%
Cc1ccc(NC(=O)CSc2nnc(-c3ccco3)c(-c3ccco3)n2)cc1 | -5% | -2% | -15% | ? | 4%
Oc1ccc(/C=N/n2c3ccccc3c3ccccc32)cc1 | -4% | 32µM* | -8% | 5% | 7%
O=C1C2C3C=CC(CNS(=O)(=O)c4ccccc4[N+](=O)[O-])(O3)C2C(=O)N1c1ccccc1 (stereo unspecified) | · | 5µM* | 20% | -20% | 4%
COCC1=C(C(=O)OC(C)OC(=O)OC(C)C)N2C(=O)C(NC(=O)/C(=N\OC)c3csc(N)n3)C2SC1 (stereo unspecified) | · | · | · | -3% | ·
CCOC(=O)c1cc2c(=O)n3ccccc3nc2n(Cc2ccco2)c1=NC(=O)c1cccc(F)c1 | · | · | · | 0% | ·
C=CCn1c(-c2ccccc2)c[nH]c1=S | ? | 11% | 28% | ? | 13µM*
CC1NC(=O)NC1CCCCCC(=O)NCCc1ccccc1 (stereo unspecified) | -14% | 13% | 1.5µM* | -3% | 8%
COc1ccccc1N1CSC2=C(C#N)C(c3ccc(SC)cc3)CC(=O)N2C1 (stereo unspecified) | 18% | -5% | 0% | 18µM* | -21%
c1csc(-c2nc(CN3CCSCC3)cs2)c1 | 3% | -15% | -6% | ? | 16µM*
O=Nc1ccc(NOC(=O)c2ccc(Br)cc2)cc1 | -18% | · | · | · | -25%
Oc1ccc(-c2n[nH]c(=S)n2-c2ccc3c(c2)OCCO3)c(O)c1 | ? | · | 54% | 2.8µM* | ?
CCOc1ccc(C(=O)Nc2ccc3nc(SCC(=O)N4CCOCC4)sc3c2)cc1 | · | · | · | 1% | ·
N#Cc1cnc2cc(-c3ccccc3)nn2c1N | 3% | 4% | 14% | -3% | -8%
CCOC(=O)C1CCN(C2CC(=O)N(c3cccc(Cl)c3)C2=O)CC1 (stereo unspecified) | -46% | 10µM* | 0% | -15% | 1%
C/C(=N/NC(=O)c1ccccn1)c1ccco1 | 0% | -12% | 5% | ? | 14µM*
CC1=C(c2ccc(C(C)C)cc2)S(=O)(=O)N=C1N1CCN(c2ccccc2F)CC1 | · | · | · | -3% | ·
CCCCn1c(C23CC4CC(CC(C4)C2)C3)n[nH]c1=S | -64% | 8% | 69% | 6.3µM* | -15%
